Screening results: PubChem, National Center for Advancing Translational Sciences (NCATS)
FMDV inh – High Throughput Screening for Foot and Mouth Disease Virus Antivirals | 410,000 tested, 1.2% active | Potency, µM (doses to about 57.9 µM), inactives show at the highest dose activity change, negative = inhibition, hits mostly inhibitors | AID 1159524, 2015 | FMDV antiviral cell-based qHTS; calls by dose curve; tested in HEK293T cells; also: read-out not given here; potency is read from the fitted curve at half-maximal effect; nearly all actives have a fitted effect of over 45% in size
Vaccinia Venus – qHTS for Stage-Specific Inhibitors of Vaccinia Orthopoxvirus: Venus Reporter Primary qHTS | Vaccinia virus Venus reporter expression, fluorescence | AID 720580, 2013 | Potency, µM (top dose mostly 36.5 µM), inactives show at the top dose activity change, negative = inhibition, actives largely listed as inhibitors | 330,000 tested, 0.46% active; calls by dose curve; tested in A549 cells; also: potency is read from the fitted curve at half-maximal effect; nearly all actives have a fitted effect of over 30% in size
HCMV antiviral – qHTS Assay for inhibitors of the human cytomegalovirus (HCMV); HFF cells, HCMV-luciferase reporter, 72 h; stronger effect = lower value; activity change, negative = inhibition, % at 57.5 µM; 410,000 tested, 4.5% active; in the data active = activity change below about -60%; inconclusive = no clear call, values can overlap the other calls; inactive = above about -39%
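Cell-based, HFFs, 1000 cells/well, 16 h 37C; cpds in DMSO + HCMV-luc, MOI 1 PFU/cell; 72 h 37C; OneGlo luminescence after 5 min RT; norm. to buffer vs Salinomycin 10uM.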
HCV inhibitor – qHTS Assay for Inhibitors of Hepatitis C Virus (HCV). 340,000 tested, 3.4% active. Huh7.5.1 HCVcc-Cre infection, luciferase reporter, 44 h. Potency, µM (titrated, usually from 41.8 µM), for inactives: at the highest dose activity change, negative = inhibition, actives largely listed as inhibitors; also: potency is read from the fitted curve at half-maximal effect
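Antiviral activity was scored by luciferase reporter output from cells infected with HCVcc-Cre (~0.5 moi) in presence of compound, 44 h infection period, cells seeded 1,000/well 4 h prior.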
Sm TGR inh – qHTS Assay for the Inhibitors of Schistosoma Mansoni Peroxiredoxins; purified TGR, DTNB reduction, TNB absorbance 405 nm; Potency, µM (highest dose often 114 µM), for inactives: at the highest dose activity change, negative = inhibition, hits mostly inhibitors; 360,000 tested, 3% active; also: potency is read from the fitted curve at half-maximal effect; nearly all actives have a fitted effect of over 60% in size
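Kinetic colorimetric format: TGR-catalysed, NADPH-driven DTNB reduction monitored via TNB absorbance. Enzyme dispensed at 20 nM; compound exposure 15 min at room temperature before reaction start.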
Vaccinia mCherry – qHTS for Stage-Specific Inhibitors of Vaccinia Orthopoxvirus: mCherry Reporter Primary qHTS; Vaccinia virus mCherry reporter infection, fluorescence; Potency, µM (top dose mostly 36.5 µM), without a hit: top-dose activity change, negative = inhibition, most hits filed as inhibitors; 310,000 tested, 0.63% active; calls by dose curve; tested in A549 cells; also: potency is read from the fitted curve at half-maximal effect; nearly all actives have a fitted effect of over 35% in size
Numbers without * were called inactive. Compounds with a hit are over-represented: about 9.3% of the library has one in this group of screens. Unless noted, calls follow the shape of the dose curve; as a rule, active = well fitted curve in the direction sought with a large enough effect; inconclusive = small, poorly fitted or top-dose-only effect, or another doubt; inactive = no such curve, though single readings can be large; an effect the other way counts as inactive or inconclusive. % is scaled to controls: 0 for no effect and ±100 for the full control effect.

`COc1ccc(S(=O)(=O)NCc2ccncc2)cc1NC(=O)c1ccccc1C` gave FMDV inh 13%, Vaccinia Venus -2%, HCMV antiviral -26, HCV inhibitor 16%, Sm TGR inh -1% and Vaccinia mCherry -13%.
`COC(=O)c1c(C)[nH]c(C(=O)C(C)OC(=O)C2=NNC(=O)CC2)c1C` (centres undefined) gave FMDV inh -7%, Vaccinia Venus -5%, HCMV antiviral -7, HCV inhibitor inconclusive, Sm TGR inh -7% and Vaccinia mCherry 12%.
Screening COc1ccc(/C(N)=N/OC(=O)C2CCCCC2)cc1OC returned FMDV inh 48%, HCMV antiviral -11, HCV inhibitor inconclusive and Sm TGR inh -1%.
Screening COc1cc(NC(=O)CSc2nc3ccccc3nc2Cc2ccccc2OC)cc(OC)c1 returned FMDV inh -14%, Vaccinia Venus -12%, HCMV antiviral -22, Sm TGR inh -5% and Vaccinia mCherry -18%.
COc1cccc(C(C2=C(O)CC(C)(C)CC2=O)C2C(=O)CC(C)(C)CC2=O)c1 (centres undefined) was read as FMDV inh -13%, Vaccinia Venus -13%, HCMV antiviral -65*, HCV inhibitor 4%, Sm TGR inh inconclusive and Vaccinia mCherry -14%.
`O=C(O)c1cc(-c2ccco2)nc2ccccc12` gave FMDV inh 4%, Vaccinia Venus -6%, HCMV antiviral 13, HCV inhibitor 3%, Sm TGR inh inconclusive and Vaccinia mCherry inactive.
Screening Cc1ccccc1C(=O)NC(=S)Nc1ccc(N2CCOCC2)cc1 returned FMDV inh 9%, Vaccinia Venus -13%, HCMV antiviral 43, HCV inhibitor -1%, Sm TGR inh inconclusive and Vaccinia mCherry inactive.
Screening COc1ccc(NC(=S)NCc2ccc(F)cc2)cc1 returned FMDV inh 42%, HCMV antiviral -64*, HCV inhibitor -3% and Sm TGR inh inconclusive.
`Oc1ccc(Cl)cc1-c1cc(-c2cccc(Br)c2)n[nH]1` gave FMDV inh 6%, HCMV antiviral -93*, HCV inhibitor 11µM* and Sm TGR inh -2%.
`O=C1N(Cc2cccc(Cl)c2)C[C@@H]2C[C@@H](c3ccco3)N3CCC[C@@]123` gave FMDV inh 5%, Vaccinia Venus -5%, HCMV antiviral inconclusive, HCV inhibitor 9%, Sm TGR inh 40µM* and Vaccinia mCherry -1%.
For CNc1nc(SCc2ccccc2Cl)nc2c1CCCC2 the results were FMDV inh -29%, Vaccinia Venus inconclusive, HCMV antiviral -40, HCV inhibitor 7.1µM* and Sm TGR inh 14%.
CC1(C)OC(=O)C(=Cc2ccc(-c3ccc(Cl)c(C(=O)O)c3)o2)C(=O)O1 was read as FMDV inh 3%, Vaccinia Venus -5%, HCMV antiviral -3, HCV inhibitor 8%, Sm TGR inh -6% and Vaccinia mCherry -7%.
C/C(=C\C(=O)c1cccnc1)Nc1ccc(C(=O)O)cc1 was read as FMDV inh -7%, HCMV antiviral 27, HCV inhibitor 3% and Sm TGR inh -8%.
`CCOC(=O)C(NC(=O)CC)(Nc1sc(C)c(CC)c1C#N)C(F)(F)F` (centres undefined) gave FMDV inh -6%, Vaccinia Venus -16%, HCMV antiviral inconclusive, HCV inhibitor 7%, Sm TGR inh 50µM* and Vaccinia mCherry -13%.
O=C(Nc1nnc(-c2ccco2)s1)C1CC1 was read as FMDV inh 52%, HCMV antiviral 44, HCV inhibitor 16% and Sm TGR inh 45µM*.
